Shown are actives, neighbours in structure and some others; about 2.2% of the full set was active somewhere.
Pin1 inhibitor: qHTS Assay to Find Inhibitors of Pin1 | Pin1 FP peptide displacement, HiFluor488, 10 min | Potency, µM (doses to about 115 µM), usual class: inhibitors | 0.009% of 390,000 active | AID 504891, 2011; active = well fitted inhibition curve with a large enough effect in the polarisation, with a control signal flat, not every such curve was filed as active; inconclusive = small, poorly fitted or top-dose-only effect, or effect the other way, or a change in a side signal; inactive = no such curve, though single readings can be large or run the other way; the % refers to the polarisation
Target sequence (Q13526 whole entry, looked up): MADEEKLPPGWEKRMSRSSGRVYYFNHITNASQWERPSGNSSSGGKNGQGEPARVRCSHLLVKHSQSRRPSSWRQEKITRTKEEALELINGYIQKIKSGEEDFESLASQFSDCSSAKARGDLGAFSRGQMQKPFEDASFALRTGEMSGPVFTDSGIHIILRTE
A549 tox-1: Nrf2 qHTS screen for inhibitors: counterscreen for cytotoxicity; A549 ARE-Fluc cells, CellTiter-Fluor viability, 18-24 h; Potency, µM (titrated, usually from 46 µM), actives largely listed as inhibitors; 0.16% of 390,000 active; AID 504648, 2011
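A549 ARE_Fluc cells in 5% FBS OPTI-MEM were exposed to compounds in concentration-response for 18-24 h at 37 deg C. Viability was read by CellTiter-Fluor fluorescence (Ex 405/Em 525) after 30 min, before the luciferase read.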
Nrf2 ARE act: qHTS of Nrf2 Activators; AID 624171, 2012; Potency, µM (highest dose often 46.1 µM), hits mostly activators; 0.31% of 410,000 active; AREc32 ARE-luciferase reporter (MCF7-derived line), luminescence, 24 h; note: nearly all actives have a fitted effect of over 65% in size
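For detection, Steady-Glo was added and plates sat 30 min at RT; before that, AREc32_Fluc cells grown overnight in OPTI-MEM/5% FBS had been treated with 23 nL compound for 24 hr at 37 deg C.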
Nrf2 block: Nrf2 qHTS screen for inhibitors | Potency, µM (series often up to 46 µM), usual class: inhibitors | 2.1% of 360,000 active | A549 ARE-Fluc reporter, luciferase luminescence, 18-24 h; note: nearly all actives have a fitted effect of over 60% in size
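In this cell-based qHTS, ARE-driven firefly luciferase in A549 cells reports Nrf2 activity; the luminescent signal after BugLite lysis is the measured value, with a prior CellTiter-Fluor read for cell health.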
FLuc counter 3: Nrf2 qHTS screen for inhibitors: Purified Fluc Biochemical Counterscreen for Hit Validation. shares compounds with Nrf2 block. purified firefly luciferase, luminescence inhibition. Potency, µM (doses to about 57.5 µM), most hits filed as inhibitors. 4% of 1,400 active. AID 720522, 2013; note: nearly all actives have a fitted effect of over 65% in size
A549 tox-2: Nrf2 qHTS screen for inhibitors: A549 ARE-Fluc Cytotoxicity Counterscreen for Hit Validation; shares compounds with Nrf2 block; A549 ARE-Fluc cells, cytotoxicity counterscreen; 2% of 1,400 active; Potency, µM (titrated, usually from 46.1 µM), hits mostly inhibitors;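 note: cells exposed to compounds for 18 to 24 hours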
ARE-Fluc inh: Nrf2 qHTS screen for inhibitors: Nrf2 A549 ARE-Fluc Confirmation Assay for Hit Validation; shares compounds with Nrf2 block; A549 ARE-firefly luciferase reporter, luminescence; Potency, µM (doses to about 46.1 µM), most hits filed as inhibitors; 74% of 1,400 active; note: nearly all actives have a fitted effect of over 65% in size
Hits are given with their value. Unless noted, calls come from the whole dose curve; as a rule, active = well fitted curve in the direction sought with a large enough effect; inconclusive = small, poorly fitted or top-dose-only effect, or another doubt; inactive = no such curve, though single readings can be large; an effect the other way counts as inactive or inconclusive.

For CCOc1ccc(CCNC(=O)c2ccc(-n3c(C)cc4c3CCCC4)cc2)cc1OCC the results were Pin1 inhibitor inactive, A549 tox-1 inactive, Nrf2 ARE act inconclusive and Nrf2 block inactive.
`CCCCN=C[C@]12CCC(O)CC1(O)CCC1[C@@H]2CC[C@]2(C)[C@H](C3C=CC(=O)O3)CCC12O` (some centres undefined) gave Pin1 inhibitor inactive, A549 tox-1 inactive, Nrf2 ARE act inactive and Nrf2 block inconclusive.
CC(=O)c1ccc(N2CCN(S(=O)(=O)c3cc(-c4onc(C)c4C)ccc3C)CC2)cc1 was read as Pin1 inhibitor inactive, A549 tox-1 inactive, Nrf2 ARE act inactive, Nrf2 block 9.2µM, FLuc counter 3 inactive, A549 tox-2 inactive and ARE-Fluc inh 6.5µM.
Screening CCOc1ccc(NC(=O)CN(c2ccc(Cl)cc2C)S(=O)(=O)c2ccccc2)cc1 returned Pin1 inhibitor inactive, A549 tox-1 inactive, Nrf2 ARE act inactive and Nrf2 block inconclusive.
O=C(c1ccc2c(c1)OCO2)N1CCC2(CC1)OCCO2 was read as Pin1 inhibitor inactive, A549 tox-1 inactive, Nrf2 ARE act inactive and Nrf2 block inactive.
`COc1cccc(NC(=O)CCc2nc(-c3ccc(C(C)(C)C)cc3)no2)c1` gave Pin1 inhibitor inactive, A549 tox-1 inactive, Nrf2 ARE act inactive, Nrf2 block 0.26µM, FLuc counter 3 2.4µM, A549 tox-2 inactive and ARE-Fluc inh 0.92µM.
`CC(=O)O[C@@H]1CC[C@]2(C)C3CC[C@@]4(C)C(C[C@@H](O)[C@@H]4O)C3[C@@H](OC(C)=O)C[C@H]2C1` (some centres undefined) gave Pin1 inhibitor inactive, A549 tox-1 inactive, Nrf2 ARE act inactive and Nrf2 block inactive.
For COc1ccc(-c2cc3nc(C)c(CCC(=O)N4CCN(c5cc(C)ccc5C)CC4)c(C)n3n2)c(OC)c1 the results were Pin1 inhibitor inactive, A549 tox-1 inactive, Nrf2 ARE act inactive and Nrf2 block inconclusive.
For CCC12CN3CC(CC)(CN(C1)C3c1c(C)[nH]c(=O)[nH]c1=O)C2=O (centres undefined) the results were Pin1 inhibitor inactive, A549 tox-1 inactive, Nrf2 ARE act inactive and Nrf2 block inactive.
C=CC[C@@H](CC(=O)N(CCO)Cc1ccccc1)C(=O)NC[C@H](OC(=O)[C@@H](CC=C)CC(=O)OC(C)(C)C)c1ccccc1 was read as Pin1 inhibitor inactive, A549 tox-1 inactive, Nrf2 ARE act inactive and Nrf2 block inconclusive.
Screening C[C@]12CC[C@H]3[C@@H](CC[C@]4(O)C[C@@H](O)CC[C@]34C=O)[C@@]1(O)CC[C@@H]2C1=CC(=O)OC1 returned Pin1 inhibitor inactive, A549 tox-1 inconclusive, Nrf2 ARE act inactive, Nrf2 block 0.26µM, FLuc counter 3 inactive, A549 tox-2 inactive and ARE-Fluc inh 0.41µM.
For COc1ccc(NC(=O)CCc2nc(C3=CCN(Cc4cccc(C)c4)CC3)no2)c(OC)c1 the results were Pin1 inhibitor inactive, A549 tox-1 inactive and Nrf2 ARE act inactive.
For CC12CCC3C(CCC4(O)CC(O)CCC34C=NO)C1(O)CCC2C1=COC(=O)C1 (centres undefined) the results were Pin1 inhibitor inactive, A549 tox-1 inconclusive, Nrf2 ARE act inactive, Nrf2 block 0.058µM, FLuc counter 3 inactive, A549 tox-2 inconclusive and ARE-Fluc inh 0.1µM.
CC(=O)OC1CC2(O)C3CCC4CC(O)CCC4(C)C3CCC2(C)C1C1=CC(=O)OC1 (centres undefined) was read as Pin1 inhibitor inactive, A549 tox-1 inconclusive, Nrf2 ARE act inactive, Nrf2 block 0.065µM, FLuc counter 3 inactive, A549 tox-2 inconclusive and ARE-Fluc inh 0.058µM.
Screening CCCCCCn1c(=O)c(C(=O)Nc2cnccn2)c(O)c2ccccc21 returned Pin1 inhibitor inactive, A549 tox-1 inconclusive, Nrf2 ARE act inactive, Nrf2 block 4.1µM, FLuc counter 3 inactive, A549 tox-2 inconclusive and ARE-Fluc inh 5.2µM.
`COc1cccc(-n2nnc3c(sc4nc(C)cc(C)c43)c2=O)c1` gave Pin1 inhibitor inactive, A549 tox-1 inactive, Nrf2 ARE act inactive and Nrf2 block inconclusive.
`CCCCCn1c(=O)c(C(=O)Nc2ccccn2)c(O)c2ccccc21` gave Pin1 inhibitor inactive, A549 tox-1 inactive, Nrf2 ARE act inactive and Nrf2 block inconclusive.
Screening CC(=O)OC1CC(OC2C(O)CC(OC3C(O)CC(OC4CCC5(C)C(CCC6C5CCC5(C)C(C7=CC(=O)OC7)C(O)CC65O)C4)OC3C)OC2C)OC(C)C1OC1OC(CO)C(O)C(O)C1O (centres undefined) returned Pin1 inhibitor inactive, A549 tox-1 inconclusive, Nrf2 ARE act inactive, Nrf2 block 0.33µM, FLuc counter 3 inactive, A549 tox-2 inconclusive and ARE-Fluc inh 0.29µM.
`CC(=O)N1c2ccc(S(=O)(=O)N3CCCC(C(=O)Nc4cc(C)cc(C)c4)C3)cc2CC1C` (centres undefined) gave Pin1 inhibitor inactive, A549 tox-1 inactive, Nrf2 ARE act inactive and Nrf2 block inconclusive.
`CN(C)c1ccc(CN2CCc3nc(N4CCN(c5ccccn5)CC4)ncc3C2)cc1` gave Pin1 inhibitor inconclusive, A549 tox-1 inactive and Nrf2 ARE act inactive.
CC(=O)O[C@H]1CC[C@]2(C=O)C3CC[C@]4(C)[C@@H](C5=CC(=O)OC5)CC[C@]4(O)C3CC[C@]2(O)C1 (some centres undefined) was read as Pin1 inhibitor inactive, A549 tox-1 inactive, Nrf2 block 0.26µM, FLuc counter 3 inactive, A549 tox-2 inconclusive and ARE-Fluc inh 0.37µM.
Cc1ccc(-c2cc(-c3ccc(C)cc3)[n+](C)o2)cc1 was read as Pin1 inhibitor inactive, A549 tox-1 inconclusive, Nrf2 ARE act inactive, Nrf2 block 5.2µM, FLuc counter 3 inactive, A549 tox-2 inactive and ARE-Fluc inh 3.7µM.
CC12CCC3C(CCC4(O)CC(O)CCC34C=O)C1(O)CCC2C1=CC(=O)OC1 (centres undefined) was read as Pin1 inhibitor inactive, A549 tox-1 inconclusive, Nrf2 ARE act inactive, Nrf2 block 0.46µM, FLuc counter 3 inactive, A549 tox-2 inconclusive and ARE-Fluc inh 0.41µM.
Screening CCc1ccc(NC(=O)CN2C(=O)C3(SCC(=O)N3c3ccc(F)c(F)c3)c3ccccc32)cc1 (centres undefined) returned Pin1 inhibitor inactive, A549 tox-1 inactive, Nrf2 ARE act inactive and Nrf2 block inconclusive.
